Bioassay records from PubChem.
Hits are enriched below; roughly 6.6% of the tested compounds scored in any of these assays.
SW480 rerep = inducers of DNA re-replication in SW480 colon cancer cells. 1.8% of 340,000 active. AID 624297. SW480 DNA re-replication, Hoechst DNA content imaging, 48 h. Potency, µM (titrated, usually from 46.1 µM), actives largely listed as activators; further: nearly all actives have a fitted effect of over 55% in size
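250 cells/well; 23 nL cpd via pin tool; 48 hr, 37 C, 5% CO2; Hoechst 40 min; imager read of total nuclear intensity, ex 405/em 500-530 nm.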
KB-V1 cytotox = KB-V1 MDR subline cytotoxicity. KB-V1 MDR cells viability, CellTiter-Glo, 72 h. Potency, µM (doses to about 46.1 µM), most hits filed as cytotoxic. 3.4% of 400,000 active. AID 1347076; further: nearly all actives have a fitted effect of over 60% in size
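Following 72 h at 37 degrees C with compound, KB-V1 cell viability was read by CellTiter-Glo luminescence, medium being phenol-red-free DMEM plus 10% FBS; concentration-response parameters came from normalized, curve-fitted qHTS data.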
KB-3-1 cytotox = KB-3-1 parental cell cytotoxicity; KB-3-1 viability, CellTiter-Glo ATP luminescence, 72 h; Potency, µM (highest dose often 46.1 µM), hits mostly cytotoxic; AID 1347075; 1.4% of 400,000 active; further: nearly all actives have a fitted effect of over 60% in size
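Cytotoxicity measured as CellTiter-Glo luminescence after 72 h at 37 C. Compound titrations were pinned onto drug-naive KB-3-1 parental adenocarcinoma cells grown in DMEM with 10% FBS, and normalized data fitted to concentration-response curves.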
MCF10A rereplic = DNA re-replication induction in MCF 10a cells. 2.9% of 350,000 active. MCF 10A DNA re-replication, Hoechst nuclear intensity, 48 h. Potency, µM (top dose mostly 46.1 µM), most hits filed as activators. AID 624296; further: nearly all actives have a fitted effect of over 50% in size
TSG101-PTAP inh = blocks PTAP/TSG101 interaction to inhibit HIV-1 budding; Potency, µM (top dose mostly 115 µM), usual class: inhibitors; Fluorescence polarization, FITC-PTAP peptide / Tsg101 binding; Q99816; 340,000 tested, under 10 active; active means well fitted inhibition curve with a large enough effect in the main read-out, with a control signal flat, not every such curve was filed as active; inconclusive means small, poorly fitted or top-dose-only effect, or effect the other way, or a change in a side signal; inactive means no such curve, though single readings can be large or run the other way
Target sequence (Q99816 whole entry, looked up): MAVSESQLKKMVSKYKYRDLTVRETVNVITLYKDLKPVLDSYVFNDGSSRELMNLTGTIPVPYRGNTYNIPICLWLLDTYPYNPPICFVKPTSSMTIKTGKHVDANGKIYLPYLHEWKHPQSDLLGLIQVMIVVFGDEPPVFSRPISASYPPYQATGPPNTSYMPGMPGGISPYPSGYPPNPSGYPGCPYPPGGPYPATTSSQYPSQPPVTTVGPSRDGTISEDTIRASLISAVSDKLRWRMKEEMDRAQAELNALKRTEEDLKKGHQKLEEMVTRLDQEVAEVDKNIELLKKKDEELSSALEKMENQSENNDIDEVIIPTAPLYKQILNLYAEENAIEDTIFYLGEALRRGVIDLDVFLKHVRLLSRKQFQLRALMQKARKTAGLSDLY
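Fluorescence anisotropy tracks displacement of a FITC-tagged PTAP peptide (50 nM) from the Tsg101 binding domain (10 uM), following a 20 min room-temperature incubation at pH 7.5.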
RGS4 inhibitor = blocks human RGS4-accelerated GTP hydrolysis | Transcreener GDP fluorescence polarization, RGS4-accelerated GTP hydrolysis | Potency, µM (top dose mostly 114 µM), usual class: inhibitors | 0.039% of 390,000 active | AID 504845; further: nearly all actives have a fitted effect of over 75% in size
Target sequence (P49798 whole entry, looked up): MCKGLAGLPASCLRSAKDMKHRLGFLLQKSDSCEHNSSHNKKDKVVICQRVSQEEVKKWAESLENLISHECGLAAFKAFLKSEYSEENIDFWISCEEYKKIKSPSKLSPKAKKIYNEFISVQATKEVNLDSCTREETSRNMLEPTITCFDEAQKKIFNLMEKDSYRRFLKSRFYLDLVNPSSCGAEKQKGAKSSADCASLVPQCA
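MLSMR compounds (23 nl, pin-transferred) preincubated 10 min at room temperature with a 500nM (2x) first reagent, then RGS4 at 900nM (2x) plus Transcreener GDP mix added; fluorescence polarization (620/688 nm) read before and after 90 min at 30 °C.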
Of the large screens only hits and unclear results are named; the others gave an inactive call; ! = a repeat was not active. Unless noted, the call rests on the fitted dose curve; in most records, active means well fitted curve in the direction sought with a large enough effect; inconclusive means small, poorly fitted or top-dose-only effect, or another doubt; inactive means no such curve, though single readings can be large; an effect the other way counts as inactive or inconclusive.

Cc1cccc(Nc2nc(N)nc(-c3oc4ccccc4c3C)n2)c1	SW480 rerep 18µM, KB-V1 cytotox 21µM, KB-3-1 cytotox inconclusive, MCF10A rereplic 16µM
C/C(=N/NC(=O)Cc1cccc2ccccc12)c1cccs1	KB-V1 cytotox inconclusive
CCCc1n[nH]c2c1/C(=N/O)CC(c1ccccc1)C2 (stereo not given)	KB-V1 cytotox inconclusive, KB-3-1 cytotox 25.9µM
COC(=O)c1ccccc1NC(=O)C1CCCN(C(=O)c2cnn(-c3ccc(F)cc3)c2-n2cccc2)C1 (stereo not given)	KB-V1 cytotox 18µM, KB-3-1 cytotox inconclusive (no result: SW480 rerep, MCF10A rereplic, TSG101-PTAP inh)
CCOC(=O)c1sc(NC(=O)CSc2nnc(Cc3ccccc3)o2)c(C#N)c1C	KB-V1 cytotox inconclusive, RGS4 inhibitor inconclusive
Cc1ccc(-c2nc3cnccn3c2Nc2ccc(C(C)C)cc2)o1	none (no result: SW480 rerep, KB-V1 cytotox, KB-3-1 cytotox, MCF10A rereplic, TSG101-PTAP inh)
O=C(NCCn1cc(SCc2ccc(F)cc2)c2ccccc21)c1c(F)cccc1F	KB-V1 cytotox 18µM!, KB-3-1 cytotox inconclusive, MCF10A rereplic inconclusive
Cc1ccc(C2=NN(Cc3nnc(-c4ccccc4)o3)C(=O)SC2)cc1	KB-V1 cytotox 13µM, MCF10A rereplic inconclusive
CC1(C(=O)N/N=C/c2ccc([N+](=O)[O-])o2)CC1(Br)Br (stereo not given)	SW480 rerep 4.6µM, KB-V1 cytotox 18µM, KB-3-1 cytotox inconclusive, MCF10A rereplic inconclusive
CCc1ccc(S(=O)(=O)c2nnn3c2nc(NCc2cccs2)c2sccc23)cc1	none (no result: SW480 rerep, MCF10A rereplic, TSG101-PTAP inh)
CSc1ncc(Cl)c(C(=O)N(Cc2ccccc2Cl)C2CCS(=O)(=O)C2)n1 (stereo not given)	none (no result: SW480 rerep, MCF10A rereplic, TSG101-PTAP inh)
O=C(NCCc1ccccc1)C(=O)c1c[nH]c2ccccc12	none
Cc1cccc(N2C(=O)C(Oc3ccc(Cl)cc3Cl)C2C=O)c1C (stereo not given)	SW480 rerep inconclusive, KB-V1 cytotox inconclusive, KB-3-1 cytotox inconclusive, MCF10A rereplic 18µM
Cc1c(Cl)c([N+](=O)[O-])nn1CC(=O)NCc1cccs1	KB-V1 cytotox 18.4µM
COc1ccc(OC)c(NC(=O)Cc2c(C(=O)O)n(C)c3ccc(C)cc23)c1	none (no result: SW480 rerep, MCF10A rereplic, TSG101-PTAP inh)
Cc1cccc(NC(=S)NCc2cccn2C)c1	KB-3-1 cytotox 20.6µM
Cc1ccc(CNC(=O)Cn2c3ncccc3c(=O)n2-c2ccc(C)cc2)cc1	none (no result: SW480 rerep, MCF10A rereplic, TSG101-PTAP inh)
C[C@@H](C(=O)Nc1ccc2ccccc2c1)[C@H]1C[C@]1(C)[C@H](NP(=O)(c1ccccc1)c1ccccc1)c1ccccc1	SW480 rerep 23µM (no result: KB-V1 cytotox, KB-3-1 cytotox, TSG101-PTAP inh, RGS4 inhibitor)
COc1ccc(-c2nnn3c2nc(NCCc2ccc(OC)c(OC)c2)c2ccccc23)cc1	none (no result: SW480 rerep, MCF10A rereplic, TSG101-PTAP inh)
COc1ccc(CCNC(=O)Cc2c(C)c3ccc(O)c(C)c3oc2=O)cc1OC	none (no result: SW480 rerep, MCF10A rereplic, TSG101-PTAP inh)
CCOCCCn1c(=N)c(S(=O)(=O)c2ccc(Cl)cc2)cc2c(=O)n3cccc(C)c3nc21	KB-V1 cytotox inconclusive (no result: SW480 rerep, MCF10A rereplic, TSG101-PTAP inh)
CC(C(=O)OCC(=O)N1CCN(c2ccccc2)CC1)N1C(=O)c2ccccc2C1=O (stereo not given)	MCF10A rereplic inconclusive
CC(O)CNc1nc2c(c(=O)n(C)c(=O)n2C)n1Cc1cccc(Br)c1 (stereo not given)	KB-V1 cytotox 15µM, KB-3-1 cytotox inconclusive, MCF10A rereplic inconclusive
Cc1ccc(-n2c(-c3ccccc3)nnc2-c2cccs2)cc1	none
COc1ccc(C(=O)c2cn(Cc3ccc(F)cc3)c3c(F)cc(F)cc3c2=O)cc1	none (no result: SW480 rerep, MCF10A rereplic, TSG101-PTAP inh)
Cn1c(C(=O)Nc2cccc(Cl)c2)cc2c(=O)n(C)c3ccccc3c21	none (no result: SW480 rerep, MCF10A rereplic, TSG101-PTAP inh)
Cc1cccc(OCCNC(=O)CCNS(=O)(=O)c2ccc3ccccc3c2)c1	KB-V1 cytotox 18µM
COc1ccc(/C(C)=N/Nc2nc3ccccc3nc2C)cc1	SW480 rerep 18µM, KB-3-1 cytotox 15µM, MCF10A rereplic 15µM
Cc1cccc(OCCn2c(CCNC(=O)C3CCCCC3)nc3ccccc32)c1	none (no result: SW480 rerep, MCF10A rereplic, TSG101-PTAP inh)
COc1ccc(-c2nnc(SCC(=O)N(C)Cc3ccccc3)o2)cc1OC	none (no result: SW480 rerep, MCF10A rereplic, TSG101-PTAP inh)
O=C(CCC(=O)OCC(=O)c1ccc([N+](=O)[O-])cc1)NC1CCCCC1	SW480 rerep inconclusive
CCCOc1ccc(-c2nnn(CC(=O)Nc3cccc(C(=O)OC)c3)n2)cc1	KB-V1 cytotox 13µM
C=C(C)CN=C1SC(C(=O)Nc2sc3c(c2C(=O)OC)CCC3)C(N)=C1C(N)=O (stereo not given)	SW480 rerep inconclusive, KB-V1 cytotox 9.2µM, KB-3-1 cytotox inconclusive, MCF10A rereplic 4.1µM
CC(=O)Nc1ccc(/C=C/c2nc3ccccc3[nH]c2=O)cc1	SW480 rerep inconclusive, MCF10A rereplic inconclusive
CC1(C(=O)O)CCC2(C)CCC3(C)C(=CC(=O)C4C5(C)CCC(O)C(C)(C)C5CCC43C)C2C1 (stereo not given)	MCF10A rereplic 27µM (no result: KB-V1 cytotox, KB-3-1 cytotox, TSG101-PTAP inh, RGS4 inhibitor)
Cc1ccccc1CNC(=O)C(=O)NCC(c1cccs1)S(=O)(=O)c1ccc(Cl)cc1 (stereo not given)	KB-3-1 cytotox inconclusive (no result: SW480 rerep, MCF10A rereplic, TSG101-PTAP inh)
COc1ccc(NC(=O)C(=O)NCC(c2ccco2)N2CCc3ccccc32)cc1 (stereo not given)	SW480 rerep inconclusive, KB-V1 cytotox inconclusive, KB-3-1 cytotox inconclusive
